Several values for one entry are separate records, joined by “and”; a condition that tells them apart may be missing. Equal entries are not always repeated. In all, about 5,500 compounds went through this assay and about 2,000 (36%) were called active. Inconclusive results (about 18%) are left out. Rule as the data show it: active = normalized growth mostly below about 0.91 (no sharp cut-off); inconclusive = no clear call, values can overlap the other calls; inactive = mostly above about 0.92. The list shows a part of the results.
Assay: chemical genetic growth profiling, strain panel (AID 1159580);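 also: tested at 20 µM; growth read once vehicle control cultures reached saturation at 30 °C; 1 = growth at the plate median or of vehicle wells; lower values mean less growth of the strain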
Conditions: S. cerevisiae deletion strains, growth OD

Measured: normalized growth

Cc1ccc(S(=O)(=O)NC(=O)NN2CCCCCC2)cc1
inactive: locus YAL013W, strain DEP1, hits give low values 0.996 | locus YAL021C, strain ccr4, hits give low values 0.999 | locus YAL026C, strain drs2, hits give low values 0.974 | locus YAL030W, strain snc1, hits give low values 0.991 | locus YAL040C, strain CLN3, hits give low values 1.05 | locus YBL061C, strain skt5, hits give low values 0.986 | locus YBR009C, strain hhf1, hits give low values 0.994 | locus YBR021W, strain FUR4, hits give low values 0.986 | locus YBR023C, strain chs3, hits give low values 0.981 | locus YBR171W, strain sec66, hits give low values 0.99 | locus YBR229C, strain ROT2, hits give low values 0.995 | locus YBR231C, strain swc5, hits give low values 0.999 | locus YBR279W, strain paf1, hits give low values 0.994 | locus YCL011C, strain gbp2, hits give low values 0.987 | locus YCL016C, strain dcc1, hits give low values 0.953 | locus YCL029C, strain bik1, hits give low values 0.99 | locus YCL061C, strain MRC1 (second series), hits give low values 0.998 | locus YCL069W, strain vba3, hits give low values 0.986 | locus YCR088W, strain abp1, hits give low values 0.984 | locus YDL005C, strain med2, hits give low values 0.989 | locus YDL035C, strain GPR1, hits give low values 0.997 | locus YDL040C, strain nat1, hits give low values 0.991 | locus YDL074C, strain BRE1, hits give low values 1.06 | locus YDL101C, strain DUN1, hits give low values 0.997 | locus YDL134C, strain PPH21, hits give low values 0.987 | locus YDL185W, strain tfp1, hits give low values 0.983 | locus YDL192W, strain arf1, hits give low values 0.988 | locus YDR001C, strain nth1, hits give low values 0.986 | locus YDR069C, strain doa4, hits give low values 1 | locus YDR101C, strain arx1, hits give low values 0.989 | locus YDR137W, strain rgp1, hits give low values 0.932 | locus YDR150W, strain NUM1, hits give low values 1 | locus YDR159W, strain sac3, hits give low values 0.969 | locus YDR162C, strain NBP2, hits give low values 0.999 | locus YDR195W, strain ref2 0.996 | locus YDR297W, strain sur2, hits give low values 1 | locus YDR318W, strain mcm21, hits give low values 0.977 | locus YDR334W, strain swr1, hits give low values 0.978 | locus YDR335W, strain msn5, hits give low values 0.973 | locus YDR363W, strain ESC2, hits give low values 1.01 | locus YDR388W, hits give low values 0.985 | locus YDR392W, strain spt3, hits give low values 0.861 | locus YDR502C, strain sam2, hits give low values 0.991 | locus YEL003W, strain gim4, hits give low values 1.01 | locus YEL037C, strain rad23, hits give low values 0.975 | locus YEL061C, strain CIN8 (second series), hits give low values 1 | locus YEL061C, strain CIN8, hits give low values 1 | locus YER002W, strain NOP16, hits give low values 1 | locus YER015W, strain faa2, hits give low values 1 | locus YER016W, strain bim1, hits give low values 0.976 | locus YER110C, hits give low values 0.988 | locus YER111C, strain swi4, hits give low values 0.987 | locus YER155C, strain BEM2 (second series), hits give low values 0.972 | locus YER155C, strain BEM2, hits give low values 0.988 | locus YER167W, strain BCK2, hits give low values 0.984 | locus YFR010W, strain ubp6, hits give low values 1.02 | locus YGL078C, strain dbp3, hits give low values 0.987 | locus YGL086W, strain mad1, hits give low values 0.999 | locus YGL167C, strain pmr1, hits give low values 0.992 | locus YGL173C, strain kem1, hits give low values 0.998 | locus YGL227W, strain vid30, hits give low values 1.01 | locus YGL240W, strain doc1, hits give low values 1 | locus YGL248W, strain PDE1, hits give low values 1 | locus YGL253W, strain hxk2, hits give low values 1.02 | locus YGR078C, strain PAC10, hits give low values 1.04 and 0.986 | locus YGR135W, strain pre9, hits give low values 0.965 | locus YGR229C, strain SMI1, hits give low values 1.01 and 1.05 | locus YGR252W, strain gcn5, hits give low values 0.96 | locus YHR013C, strain ard1, hits give low values 0.966 | locus YHR027C, strain rpn1, hits give low values 1 | locus YHR030C, strain SLT2, hits give low values 0.992 and 1.02 | locus YHR079C, strain IRE1 (second series), hits give low values 0.988 | locus YHR079C, strain IRE1, hits give low values 1.02 | locus YHR094C, strain hxt1, hits give low values 0.98 | locus YHR129C, strain ARP1, hits give low values 0.993 | locus YHR142W, strain chs7, hits give low values 0.986 | locus YHR200W, strain rpn10, hits give low values 0.984 | locus YIL066C, strain RNR3, hits give low values 1 | locus YIL073C, strain SPO22, hits give low values 0.925 | locus YIL125W, strain kgd1, hits give low values 0.982 | locus YIR030C, strain dcg1, hits give low values 0.978 | locus YJL092W, strain hpr5, hits give low values 0.991 | locus YJL095W, strain BCK1 (second series), hits give low values 0.982 | locus YJL095W, strain BCK1, hits give low values 1.03 and 1.02 | locus YJL115W, strain asf1, hits give low values 0.979 | locus YJL129C, strain trk1, hits give low values 0.952 | locus YJL134W, strain LCB3, hits give low values 0.995 | locus YJL154C, strain vps35, hits give low values 0.989 | locus YJL164C, strain tpk1, hits give low values 0.991 | locus YJL166W, strain qcr8, hits give low values 0.997 | locus YJL168C, strain set2, hits give low values 0.987 | locus YJL187C, strain SWE1 (second series), hits give low values 1.02 | locus YJL187C, strain SWE1, hits give low values 0.992 | locus YJR043C, strain POL32, hits give low values 1.02 | locus YJR066W, strain TOR1, hits give low values 0.948
